2 sequences from article PMC7862700, “An all-to-all approach to the identification of sequence-specific readers for epigenetic DNA modifications on cytosine” can be followed below.

Assay in all cases: DAPPL (digital affinity profiling via proximity ligation, sequencing); 10 mM Tris-HCl pH 7.5, 50 mM NaCl, 1 mM DTT, 4% glycerol, room temperature, 30 min; GST-TFs on glutathione beads, 16-mer random dsDNA library, 0.1% formaldehyde crosslink after washing; high values mean tight binding
Common to all, as to conditions: protein: recombinant; tags: N-terminal GST; dsDNA, one strand shown

Experiment [1] has as its target T1, ERG (Homo sapiens, UniProt P11308 1-479).
T1 sequence: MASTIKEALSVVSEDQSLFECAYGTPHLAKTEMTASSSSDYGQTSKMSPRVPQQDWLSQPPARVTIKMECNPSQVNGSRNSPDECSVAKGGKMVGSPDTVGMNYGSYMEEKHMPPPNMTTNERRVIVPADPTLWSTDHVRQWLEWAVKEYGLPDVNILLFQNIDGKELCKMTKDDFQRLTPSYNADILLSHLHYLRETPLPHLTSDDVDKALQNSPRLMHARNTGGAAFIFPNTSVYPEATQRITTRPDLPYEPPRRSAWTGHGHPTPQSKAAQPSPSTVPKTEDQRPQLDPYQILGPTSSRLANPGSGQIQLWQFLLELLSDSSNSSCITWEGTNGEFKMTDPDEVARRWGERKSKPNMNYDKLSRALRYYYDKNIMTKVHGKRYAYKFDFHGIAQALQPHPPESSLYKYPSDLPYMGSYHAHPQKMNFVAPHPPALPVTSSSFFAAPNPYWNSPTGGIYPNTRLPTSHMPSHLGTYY
In a few lines: (§1)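 Each value of binding signal is a hexamer's read frequency for a factor divided by the same hexamer's frequency in the tag-only sample. Barcoded, bead-captured GST fusions of human transcription factors made in yeast were pooled with that sample and incubated with 200 nmole of a random double-stranded 16-mer DNA library in Tris/NaCl/DTT/glycerol buffer at room temperature for 30 min. Washing, 0.1% formaldehyde crosslinking, proximity ligation, PCR and Illumina NextSeq500 sequencing followed.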

Experiment [2] concerns the target ELF1 (Homo sapiens, UniProt P32519 1-619). In a few lines: as §1
The target of experiment [3] is T2, EHF (Homo sapiens, UniProt Q9NZC4 1-300).
T2 sequence: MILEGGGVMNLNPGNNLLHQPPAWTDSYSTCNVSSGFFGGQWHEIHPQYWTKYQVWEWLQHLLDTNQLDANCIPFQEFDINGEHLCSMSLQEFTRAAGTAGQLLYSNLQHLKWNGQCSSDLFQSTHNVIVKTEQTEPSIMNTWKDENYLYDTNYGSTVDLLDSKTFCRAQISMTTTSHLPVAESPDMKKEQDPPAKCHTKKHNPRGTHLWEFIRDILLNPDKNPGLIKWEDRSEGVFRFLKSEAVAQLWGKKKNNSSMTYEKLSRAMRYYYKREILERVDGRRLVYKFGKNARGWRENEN
In a few lines:
as §1

The target in experiment [4] is SPIB (Homo sapiens, UniProt Q01892 1-262). In a few lines: as §1
In experiment [5] the target is ETV5 (Homo sapiens, UniProt P41161 1-510). In a few lines:
as §1

In experiment [6] the target is T3, ELF3 (Homo sapiens, UniProt P78545 1-371).
T3 sequence: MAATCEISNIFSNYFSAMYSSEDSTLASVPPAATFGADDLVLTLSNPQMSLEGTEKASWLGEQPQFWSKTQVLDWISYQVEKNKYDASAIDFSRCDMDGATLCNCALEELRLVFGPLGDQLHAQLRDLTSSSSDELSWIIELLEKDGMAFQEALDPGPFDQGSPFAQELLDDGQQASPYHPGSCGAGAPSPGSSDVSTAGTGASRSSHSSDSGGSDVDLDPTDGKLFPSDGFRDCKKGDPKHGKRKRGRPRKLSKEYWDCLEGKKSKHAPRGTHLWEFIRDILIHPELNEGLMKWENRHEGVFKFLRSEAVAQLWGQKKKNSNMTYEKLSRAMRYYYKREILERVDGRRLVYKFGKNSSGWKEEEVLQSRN
In short, it runs like this: as §1

Experiment [7] concerns the target ETV1 (Homo sapiens, UniProt P50549 1-477). In short, it runs like this: as §1
The target in experiment [8] is T4, ELK1 (Homo sapiens, UniProt P19419 1-428).
T4 sequence: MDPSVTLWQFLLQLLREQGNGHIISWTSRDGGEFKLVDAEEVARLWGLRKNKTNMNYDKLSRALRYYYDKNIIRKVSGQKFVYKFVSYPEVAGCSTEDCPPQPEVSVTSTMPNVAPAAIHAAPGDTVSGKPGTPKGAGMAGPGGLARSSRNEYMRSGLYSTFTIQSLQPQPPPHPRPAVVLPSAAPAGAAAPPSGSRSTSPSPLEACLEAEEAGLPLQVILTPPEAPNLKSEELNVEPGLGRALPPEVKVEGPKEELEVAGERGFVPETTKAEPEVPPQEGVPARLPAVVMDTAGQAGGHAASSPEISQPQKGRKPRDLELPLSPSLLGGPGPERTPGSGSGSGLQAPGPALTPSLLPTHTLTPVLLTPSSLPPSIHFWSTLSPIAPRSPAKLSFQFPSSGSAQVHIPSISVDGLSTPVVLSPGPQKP
In short, it runs like this: as §1

The target of experiment [9] is T5, GABPA (Homo sapiens, UniProt Q06546 1-454).
T5 sequence: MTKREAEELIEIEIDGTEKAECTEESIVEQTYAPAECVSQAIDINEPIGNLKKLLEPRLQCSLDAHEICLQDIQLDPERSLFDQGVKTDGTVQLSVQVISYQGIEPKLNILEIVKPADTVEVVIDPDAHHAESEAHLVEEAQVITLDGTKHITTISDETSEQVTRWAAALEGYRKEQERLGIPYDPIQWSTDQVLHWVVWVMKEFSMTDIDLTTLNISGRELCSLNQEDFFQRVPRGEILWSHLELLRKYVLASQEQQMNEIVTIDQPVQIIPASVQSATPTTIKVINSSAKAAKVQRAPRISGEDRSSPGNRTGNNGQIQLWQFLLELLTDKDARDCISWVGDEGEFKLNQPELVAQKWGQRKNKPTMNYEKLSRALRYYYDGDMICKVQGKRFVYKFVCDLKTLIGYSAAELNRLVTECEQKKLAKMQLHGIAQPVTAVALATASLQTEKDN
In a few lines: as §1

The target of experiment [10] is SPI1 (Homo sapiens, UniProt P17947 1-270). In short, it runs like this: as §1
Experiment [11] concerns the target T6, SPIC (Homo sapiens, UniProt Q8N5J4 1-248).
T6 sequence: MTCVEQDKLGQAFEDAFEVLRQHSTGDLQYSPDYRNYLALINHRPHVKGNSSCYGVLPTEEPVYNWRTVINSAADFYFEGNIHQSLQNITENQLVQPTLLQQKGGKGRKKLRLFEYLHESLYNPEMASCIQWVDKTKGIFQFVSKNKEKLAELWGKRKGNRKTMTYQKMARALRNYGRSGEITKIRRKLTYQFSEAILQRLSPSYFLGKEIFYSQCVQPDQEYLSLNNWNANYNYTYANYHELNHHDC
In a few lines:
as §1

The target in experiment [12] is ELF4 (Homo sapiens, UniProt Q99607 1-663). In short, it runs like this: as §1
Experiment [13] has as its target T7, ERF (Homo sapiens, UniProt P50548 1-548).
T7 sequence: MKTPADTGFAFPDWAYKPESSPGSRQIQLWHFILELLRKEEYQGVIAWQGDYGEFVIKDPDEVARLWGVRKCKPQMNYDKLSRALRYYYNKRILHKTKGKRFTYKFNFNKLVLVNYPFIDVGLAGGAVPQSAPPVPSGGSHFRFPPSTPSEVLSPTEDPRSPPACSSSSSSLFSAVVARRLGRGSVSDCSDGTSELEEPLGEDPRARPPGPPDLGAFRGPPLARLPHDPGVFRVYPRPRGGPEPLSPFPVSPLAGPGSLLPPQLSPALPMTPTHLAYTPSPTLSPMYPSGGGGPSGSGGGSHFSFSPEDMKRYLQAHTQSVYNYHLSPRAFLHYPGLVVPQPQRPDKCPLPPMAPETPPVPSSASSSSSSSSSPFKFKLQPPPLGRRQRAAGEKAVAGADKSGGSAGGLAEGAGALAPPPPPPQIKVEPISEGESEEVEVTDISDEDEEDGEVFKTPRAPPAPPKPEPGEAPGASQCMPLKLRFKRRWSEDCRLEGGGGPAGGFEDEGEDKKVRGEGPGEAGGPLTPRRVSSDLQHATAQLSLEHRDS
In a few lines: as §1

For experiment [14], the target named is T8, ETV3L (Homo sapiens, UniProt Q6ZN32 1-361).
T8 sequence: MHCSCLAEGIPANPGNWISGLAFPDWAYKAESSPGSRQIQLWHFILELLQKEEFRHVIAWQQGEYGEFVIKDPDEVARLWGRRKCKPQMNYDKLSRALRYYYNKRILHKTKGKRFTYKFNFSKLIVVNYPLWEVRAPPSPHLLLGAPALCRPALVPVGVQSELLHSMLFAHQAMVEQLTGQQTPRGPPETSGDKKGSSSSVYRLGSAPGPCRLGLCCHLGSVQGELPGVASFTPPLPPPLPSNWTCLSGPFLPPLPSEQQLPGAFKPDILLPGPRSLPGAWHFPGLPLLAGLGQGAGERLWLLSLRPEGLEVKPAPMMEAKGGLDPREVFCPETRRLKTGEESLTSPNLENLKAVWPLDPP
In a few lines: as §1

Experiment [15] deals with T9, ETS2 (Homo sapiens, UniProt P15036 1-469).
T9 sequence: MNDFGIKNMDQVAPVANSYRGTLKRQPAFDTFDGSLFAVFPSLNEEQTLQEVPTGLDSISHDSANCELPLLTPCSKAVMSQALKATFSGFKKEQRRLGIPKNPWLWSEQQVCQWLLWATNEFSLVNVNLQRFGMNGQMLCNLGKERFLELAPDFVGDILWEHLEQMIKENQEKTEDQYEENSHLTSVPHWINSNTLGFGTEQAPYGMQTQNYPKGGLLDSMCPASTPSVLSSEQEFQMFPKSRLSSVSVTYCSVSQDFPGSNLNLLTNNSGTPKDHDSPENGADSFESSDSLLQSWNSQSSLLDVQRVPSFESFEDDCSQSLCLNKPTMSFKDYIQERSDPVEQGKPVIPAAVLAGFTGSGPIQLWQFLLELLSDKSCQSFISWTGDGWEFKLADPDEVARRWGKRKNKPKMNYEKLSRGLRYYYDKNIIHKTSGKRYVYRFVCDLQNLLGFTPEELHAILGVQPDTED
In a few lines: as §1

The target of experiment [16] is T10, SPDEF (Homo sapiens, UniProt O95238 1-335).
T10 sequence: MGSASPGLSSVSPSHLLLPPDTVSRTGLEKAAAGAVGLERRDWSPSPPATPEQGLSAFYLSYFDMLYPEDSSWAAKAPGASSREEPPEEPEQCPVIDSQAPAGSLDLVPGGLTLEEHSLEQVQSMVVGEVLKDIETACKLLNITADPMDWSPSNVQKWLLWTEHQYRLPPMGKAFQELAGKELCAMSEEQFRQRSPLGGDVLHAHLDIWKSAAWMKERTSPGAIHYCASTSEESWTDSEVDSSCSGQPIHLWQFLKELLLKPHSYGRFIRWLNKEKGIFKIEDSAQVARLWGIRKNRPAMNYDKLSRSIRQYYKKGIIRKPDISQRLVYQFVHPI
In a few lines: as §1

Experiment [17] addresses T11, ETV7 (Homo sapiens, UniProt Q9Y603 1-341).
T11 sequence: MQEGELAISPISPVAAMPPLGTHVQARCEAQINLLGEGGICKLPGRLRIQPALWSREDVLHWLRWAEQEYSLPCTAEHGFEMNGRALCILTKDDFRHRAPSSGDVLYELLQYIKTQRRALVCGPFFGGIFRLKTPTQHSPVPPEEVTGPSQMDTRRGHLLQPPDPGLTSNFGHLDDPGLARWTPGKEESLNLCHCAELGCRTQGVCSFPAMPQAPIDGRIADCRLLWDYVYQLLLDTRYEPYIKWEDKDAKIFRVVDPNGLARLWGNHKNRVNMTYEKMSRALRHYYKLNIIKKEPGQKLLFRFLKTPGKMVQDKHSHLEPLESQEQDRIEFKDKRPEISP
In a few lines:
as §1

For experiment [18], the target named is T12, ETV3 (Homo sapiens, UniProt P41162-2 1-143).
T12 sequence: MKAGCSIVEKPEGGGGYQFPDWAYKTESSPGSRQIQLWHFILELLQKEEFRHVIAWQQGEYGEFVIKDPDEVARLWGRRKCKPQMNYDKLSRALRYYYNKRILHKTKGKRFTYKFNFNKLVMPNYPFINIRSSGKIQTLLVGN
In a few lines:
as §1

Experiment [19] concerns the target ETV6 (Homo sapiens, UniProt P41212 1-452). In short, it runs like this: as §1

Chain of SPIB (Q01892 whole entry): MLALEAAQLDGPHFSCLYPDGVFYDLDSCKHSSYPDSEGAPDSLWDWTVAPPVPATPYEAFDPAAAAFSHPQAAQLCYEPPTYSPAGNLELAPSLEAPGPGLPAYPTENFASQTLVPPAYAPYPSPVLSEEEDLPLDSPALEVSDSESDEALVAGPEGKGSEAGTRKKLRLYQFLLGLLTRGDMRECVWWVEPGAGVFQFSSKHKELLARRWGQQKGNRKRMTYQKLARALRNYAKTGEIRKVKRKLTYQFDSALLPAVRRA
Chain of ELF1 (P32519 whole entry): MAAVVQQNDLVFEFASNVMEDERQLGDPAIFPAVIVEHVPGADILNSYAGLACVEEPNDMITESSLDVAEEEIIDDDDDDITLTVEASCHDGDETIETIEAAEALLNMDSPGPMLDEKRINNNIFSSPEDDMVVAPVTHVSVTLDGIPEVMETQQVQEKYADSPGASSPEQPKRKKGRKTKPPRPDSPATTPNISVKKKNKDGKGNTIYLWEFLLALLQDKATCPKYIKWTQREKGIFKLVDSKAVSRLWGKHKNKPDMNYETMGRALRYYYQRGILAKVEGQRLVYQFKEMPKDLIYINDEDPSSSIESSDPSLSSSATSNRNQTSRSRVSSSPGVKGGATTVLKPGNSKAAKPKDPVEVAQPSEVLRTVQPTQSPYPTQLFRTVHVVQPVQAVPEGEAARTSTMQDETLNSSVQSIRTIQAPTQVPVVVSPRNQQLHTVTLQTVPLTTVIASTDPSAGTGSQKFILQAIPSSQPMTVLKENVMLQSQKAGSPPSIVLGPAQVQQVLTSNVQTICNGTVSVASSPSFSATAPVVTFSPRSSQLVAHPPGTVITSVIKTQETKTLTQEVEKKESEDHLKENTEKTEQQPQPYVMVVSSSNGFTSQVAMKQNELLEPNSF
Chain of ETV5 (P41161 whole entry): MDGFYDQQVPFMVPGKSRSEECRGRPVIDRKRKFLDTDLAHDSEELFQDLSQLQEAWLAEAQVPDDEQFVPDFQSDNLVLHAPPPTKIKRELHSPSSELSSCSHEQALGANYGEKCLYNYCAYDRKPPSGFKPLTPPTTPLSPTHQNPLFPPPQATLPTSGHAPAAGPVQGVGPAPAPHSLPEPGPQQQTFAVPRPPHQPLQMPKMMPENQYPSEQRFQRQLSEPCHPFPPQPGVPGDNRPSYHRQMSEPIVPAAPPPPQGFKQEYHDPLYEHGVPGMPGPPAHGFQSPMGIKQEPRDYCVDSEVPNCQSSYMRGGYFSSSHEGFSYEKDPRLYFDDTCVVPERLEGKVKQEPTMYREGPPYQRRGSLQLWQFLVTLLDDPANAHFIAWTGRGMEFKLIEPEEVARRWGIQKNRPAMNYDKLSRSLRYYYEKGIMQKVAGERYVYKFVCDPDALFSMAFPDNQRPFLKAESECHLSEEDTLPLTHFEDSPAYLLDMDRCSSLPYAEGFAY
Chain of ETV1 (P50549 whole entry): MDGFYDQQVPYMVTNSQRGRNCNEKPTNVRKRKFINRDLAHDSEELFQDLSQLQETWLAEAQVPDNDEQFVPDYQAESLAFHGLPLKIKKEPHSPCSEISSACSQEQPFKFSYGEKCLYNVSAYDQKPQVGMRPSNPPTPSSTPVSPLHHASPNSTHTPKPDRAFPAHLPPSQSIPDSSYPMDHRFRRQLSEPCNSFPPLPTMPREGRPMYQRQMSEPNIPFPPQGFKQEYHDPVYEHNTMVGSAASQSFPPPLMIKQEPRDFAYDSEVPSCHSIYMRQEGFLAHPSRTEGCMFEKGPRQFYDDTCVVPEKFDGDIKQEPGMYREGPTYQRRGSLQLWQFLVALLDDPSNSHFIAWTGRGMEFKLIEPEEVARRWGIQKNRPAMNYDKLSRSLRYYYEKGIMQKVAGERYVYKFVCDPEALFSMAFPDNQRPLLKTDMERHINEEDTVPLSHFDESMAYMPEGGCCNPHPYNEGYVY
Chain of ELF4 (Q99607 whole entry): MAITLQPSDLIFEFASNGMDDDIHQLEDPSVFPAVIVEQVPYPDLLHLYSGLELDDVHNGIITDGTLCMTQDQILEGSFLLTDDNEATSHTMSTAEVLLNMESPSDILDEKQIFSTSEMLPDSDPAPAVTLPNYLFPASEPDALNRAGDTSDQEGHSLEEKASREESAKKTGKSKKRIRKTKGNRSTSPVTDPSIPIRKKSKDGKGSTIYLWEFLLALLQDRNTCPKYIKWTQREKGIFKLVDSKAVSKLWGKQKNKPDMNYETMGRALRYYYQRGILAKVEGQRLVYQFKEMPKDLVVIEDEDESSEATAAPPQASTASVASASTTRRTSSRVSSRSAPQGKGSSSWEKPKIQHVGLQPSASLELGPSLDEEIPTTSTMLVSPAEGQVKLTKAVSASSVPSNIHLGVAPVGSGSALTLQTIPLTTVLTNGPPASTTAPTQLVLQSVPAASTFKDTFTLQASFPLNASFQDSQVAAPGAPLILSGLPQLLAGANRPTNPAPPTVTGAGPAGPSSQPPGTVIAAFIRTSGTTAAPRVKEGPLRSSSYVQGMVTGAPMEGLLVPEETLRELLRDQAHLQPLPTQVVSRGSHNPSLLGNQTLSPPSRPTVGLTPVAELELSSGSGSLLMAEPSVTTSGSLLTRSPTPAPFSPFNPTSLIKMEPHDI
Chain of ETV6 (P41212 whole entry): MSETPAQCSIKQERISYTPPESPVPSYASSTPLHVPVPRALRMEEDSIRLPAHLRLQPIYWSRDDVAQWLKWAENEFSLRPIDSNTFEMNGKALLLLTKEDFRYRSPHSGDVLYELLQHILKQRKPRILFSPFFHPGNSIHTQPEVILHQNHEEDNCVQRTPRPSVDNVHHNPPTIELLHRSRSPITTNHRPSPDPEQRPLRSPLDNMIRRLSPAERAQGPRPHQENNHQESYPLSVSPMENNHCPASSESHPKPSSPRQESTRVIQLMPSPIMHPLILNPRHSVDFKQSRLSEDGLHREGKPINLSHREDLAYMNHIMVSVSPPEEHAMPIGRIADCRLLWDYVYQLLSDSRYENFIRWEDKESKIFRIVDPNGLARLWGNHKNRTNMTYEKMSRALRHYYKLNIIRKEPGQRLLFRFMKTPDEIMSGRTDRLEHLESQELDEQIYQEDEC

In the case of TGGAAC, the binding signal in experiment [1] was 1.02 fold enrichment (6-mer frequency, TF over GST control); in experiment [2] it was 1 fold enrichment (6-mer frequency, TF over GST control); in [3] it was 1.04 fold enrichment (6-mer frequency, TF over GST control); in experiment [4] it was 1.04 fold enrichment (6-mer frequency, TF over GST control); in experiment [5], 1.05 fold enrichment (6-mer frequency, TF over GST control); in experiment [6], 1.05 fold enrichment (6-mer frequency, TF over GST control). Also, in experiment [7], the binding signal is 1.04 fold enrichment (6-mer frequency, TF over GST control).

As for AGTGCA, the binding signal in experiment [8] was 1.1 fold enrichment (6-mer frequency, TF over GST control); in [9], 1.1 fold enrichment (6-mer frequency, TF over GST control); in experiment [1], 1.07 fold enrichment (6-mer frequency, TF over GST control); in [2] it was 1.07 fold enrichment (6-mer frequency, TF over GST control); in experiment [3], 1.09 fold enrichment (6-mer frequency, TF over GST control); in experiment [10], 1.47 fold enrichment (6-mer frequency, TF over GST control). Moreover, the binding signal was 1.08 fold enrichment (6-mer frequency, TF over GST control) in [4]; 1.14 fold enrichment (6-mer frequency, TF over GST control) in experiment [5]; 1.21 fold enrichment (6-mer frequency, TF over GST control) in experiment [11]; 1.03 fold enrichment (6-mer frequency, TF over GST control) in experiment [12]; 1.16 fold enrichment (6-mer frequency, TF over GST control) in [6]; 1.11 fold enrichment (6-mer frequency, TF over GST control) in experiment [7]. For the same sequence, the binding signal was 1.12 fold enrichment (6-mer frequency, TF over GST control) in [13]; 1.03 fold enrichment (6-mer frequency, TF over GST control) in [14]; 1.08 fold enrichment (6-mer frequency, TF over GST control) in experiment [15]; 1.07 fold enrichment (6-mer frequency, TF over GST control) in experiment [16]; 1.18 fold enrichment (6-mer frequency, TF over GST control) in experiment [17]; 1.05 fold enrichment (6-mer frequency, TF over GST control) in [18]. The binding signal in experiment [19] is 1.16 fold enrichment (6-mer frequency, TF over GST control).
